The list is not random: actives were taken first. Their share in the collection is about 7.9%.
MCF10A rereplic – inducers of DNA re-replication in MCF 10A breast cells; MCF 10A DNA re-replication, Hoechst nuclear intensity, 48 h; Potency, µM (highest dose often 46.1 µM), for the others: at the highest dose activity, positive = re-replication, usual class: activators; 350,000 compounds, 2.9% hits; further: % of control where 0% means no effect; nearly all actives have a fitted effect of over 50% in size
SW480 rerep – inducers of DNA re-replication in SW480 colon cancer cells; SW480 DNA re-replication, Hoechst DNA content imaging, 48 h; Potency, µM (top dose mostly 46.1 µM), for inactives: top-dose re-replication activation, hits mostly activators; 340,000 compounds, 1.8% hits; AID 624297; further: % of control where 0% means no effect; nearly all actives have a fitted effect of over 55% in size
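Treated cells incubate 48 hr (37 C, 5% CO2), are stained 40 min with Hoechst, and nuclear fluorescence is enumerated; a rise in nuclei with high DNA signal marks re-replication.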
HT1080 IDH1KD tx – kills HT-1080 cells with IDH1 knockdown; HT-1080 IDH1 knockdown viability, ATP luminescence, 48 h; Potency, µM (titrated, usually from 46.1 µM), for inactives: top-dose activity, negative = toxicity, most hits filed as cytotoxic; 360,000 compounds, 2% hits;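 further: 0% = DMSO wells and -100% = cell-free medium wells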
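Knockdown cells (IDH1KD HT-1080) received compounds 2 h after plating at 750 cells/well and were kept 48 h at 37 °C in 5% FBS RPMI. A CellTiter-Glo luminescence read gave % activity for curve fitting.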
HT1080NT lethal – kills 2HG-producing HT-1080-NT fibrosarcoma cells. HT-1080-NT fibrosarcoma viability, CellTiter-Glo ATP luminescence, 48 h. Potency, µM (titrated, usually from 46.1 µM), for inactives: top-dose activity, negative = less viability, most hits filed as cytotoxic. 360,000 compounds, 1.6% hits. AID 686970;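 further: NT is the 2HG producing partner of a matched IDH1 knockdown line; 0% = DMSO-treated cells and -100% = media-only wells without cells; nearly all actives have a fitted effect of over 55% in size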
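Toxicity toward the 2HG-producing NT line was scored as %Activity, normalised to DMSO and no-cell wells, from CellTiter-Glo luminescence after 48 hours' treatment.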
KB-V1 MDR tox – KB-V1 MDR subline cytotoxicity; Potency, µM (highest dose often 46.1 µM), usual class: cytotoxic; KB-V1 MDR cells viability, CellTiter-Glo, 72 h; 400,000 compounds, 3.4% hits; further: on the % scale 0 is the no-effect control and ±100 the full control effect; nearly all actives have a fitted effect of over 60% in size
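Potencies derive from concentration-effect curves fitted to normalized luminescence (CellTiter-Glo) of KB-V1 cells treated for 72 h at 37 degrees C in phenol-red-free DMEM containing 10% FBS.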
KB-3-1 tox – KB-3-1 parental cell cytotoxicity | KB-3-1 viability, CellTiter-Glo ATP luminescence, 72 h | Potency, µM (doses to about 46.1 µM), actives largely listed as cytotoxic | 400,000 compounds, 1.4% hits | AID 1347075; further: on the % scale 0 is the no-effect control and ±100 the full control effect; nearly all actives have a fitted effect of over 60% in size
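Cells are dispensed, compounds pinned in, plates held at 37 °C for 72 h, then CellTiter-Glo is added and luminescence read after 10 minutes. Cell line: parental KB-3-1 in phenol-red-free DMEM, 10% FBS.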
Active calls of the source: *; i = inactive; u = inconclusive; x = no result shown. The call rests on the fitted dose curve; in most records, active means well fitted curve in the direction sought with a large enough effect; inconclusive means small, poorly fitted or top-dose-only effect, or another doubt; inactive means no such curve, though single readings can be large; an effect the other way counts as inactive or inconclusive. Potency means the concentration at half of the fitted maximal effect.

SMILES	MCF10A rereplic	SW480 rerep	HT1080 IDH1KD tx	HT1080NT lethal	KB-V1 MDR tox	KB-3-1 tox
COc1ccccc1-c1cc(NC=O)c2ncc(-c3ccc(F)cc3)n2c1	x	x	18µM*	u	9.2µM*	16µM*
Cc1ccc(N2N=C(c3ccc(F)cc3)CC2c2ccco2)cc1 (stereo not given)	5.8µM*	u	-3%	9%	i	i
N#Cc1c(-c2ccccc2)cc(-c2cccs2)nc1SCC(=O)O	29%	-2%	-9%	-4%	i	i
COc1ccc(C(=O)NNc2ncnc3c2cnn3-c2cccc(Cl)c2)cc1OC	x	x	x	x	i	i
COc1ccccc1CN1CCC(CNS(=O)(=O)c2cc(-c3cc(C)no3)ccc2C)CC1	3%	32%	u	u	i	i
Cc1nn(-c2ccccn2)c2c1C(c1ccsc1)C1=C(CCCC1=O)N2 (stereo not given)	28%	u	1%	13%	3.7µM*	u
O=C1/C(=C\c2ccc([N+](=O)[O-])cc2)CCc2ccccc21	0%	-2%	-2%	-5%	i	i
COc1ccc2sc(-c3ccc(SC)cc3)c(C#CC(C)(C)O)c2c1	u	-3%	u	u	i	u
O=[N+]([O-])c1ccc2nc(CO)[nH]c2c1	x	x	x	x	i	i
Cc1ccccc1NC(=O)c1cn(-c2ccccc2)nc1-c1ccccc1	u	3%	7%	15%	i	i
CCc1ccc(NC(=O)Cn2cc(S(=O)(=O)c3ccc(F)cc3)c(=O)c3cc(OC)ccc32)cc1	x	x	x	x	i	i
CCOC(=O)C1=C(CC)Nc2ccccc2N=C1NC(=O)c1ccc(OC)c(S(=O)(=O)N2CCCCC2C)c1 (stereo not given)	3.7µM*	8%	-26%	-2%	u	i
Cc1cc(C)c2cc(C#N)c(N3CCCN(C(=S)NCCCN(C)C)CC3)nc2c1	7.3µM*	u	u	u	u	u
CC1=CC(=O)c2ccccc2C1=O	1%	-14%	5%	27%	i	i
O=[N+]([O-])c1cc(/C=N/O)ccc1N1CCCC1	-7%	12%	-14%	-10%	u	u
O=C(NCc1cccc(C(F)(F)F)c1)c1[nH]c(C(F)(F)F)nc1-c1ccccc1	x	x	u	u	u	i
NS(=O)(=O)c1ccc(NC(=O)CN2CCN(c3ccc(F)cc3)CC2)cc1	x	x	x	x	i	i
COc1ccccc1CNC(=O)c1cnc2sc(N3CCCCC3)nn2c1=O	x	x	x	x	u	i
COc1ccc(N2CCN(C(c3cccc(OC)c3OC)c3nnnn3C3CCCC3)CC2)cc1 (stereo not given)	u	13µM*	-17%	-17%	i	i
COc1ccc(CN(C)C[C@@H]2OCCCC[C@H](C)Oc3ccc(NC(=O)Nc4ccc(F)cc4)cc3C(=O)N([C@H](C)CO)C[C@H]2C)cc1	x	x	u	21µM*	i	u
O=C(NNS(=O)(=O)c1ccc(CCCl)cc1)C(O)(c1ccccc1)c1ccccc1	-7%	-7%	8%	-1%	16µM*	i
CCCCn1nc(NC(=O)CC(C)C)c2cc3cc(OC)ccc3nc21	15µM*	12µM*	3%	4%	i	i
CCn1c(SCC(=O)N/N=C/C=C\c2ccccc2[N+](=O)[O-])nc2ccccc21	15%	-1%	-24%	8%	7.3µM*	u
CC1CCN(C(=O)CSc2ccc(-c3ccc(F)cc3)nn2)CC1	20%	-2%	-1%	1%	16µM*	u
COc1ccccc1C(c1nnnn1CCc1ccccc1)N1CCN(c2ccccc2)CC1 (stereo not given)	6%	1%	9%	11%	i	i
CN(Cc1ccccc1)C(=O)c1[nH]cnc1C(=O)Nc1ccc(Br)cc1F	x	x	-7%	8%	u	16µM*
CCn1c(C(=O)N2CCCC(C(=O)N3CCN(c4cc(C)ccc4C)CC3)C2)cc2sccc21 (stereo not given)	x	x	x	x	i	u
CC(O)Cn1c(=O)c2c(nc(Br)n2Cc2ccccc2)n(C)c1=O (stereo not given)	-3%	-10%	20µM*	14µM*	i	i

Screening data (PubChem)
